Test [1] addresses Inward rectifier potassium channel 2 (Mus musculus) (UniProt P35561). The test can be described thus: inhibition of Kir2.1 inward rectifier potassium flux – cell-based, FluxOR thallium flux, duplicate, confirmation (AID 2032). As to conditions: Kir2.1-expressing cells, FluxOR thallium flux fluorescence, at 10 µM; stronger effect = lower value.
Test [2] in a line: parental HEK293 cell activity, no Kir2.1 – FluxOR thallium flux, duplicate, single concentration, counter-screen for Kir2.1 inhibitor project, confirmation (AID 2105;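 active means dye signal at least 3 control SD above or below untreated wells in both duplicates, raw fluorescence within 3, either direction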;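 on FluxOR signal as % of negative control (100 = no effect): percent is based on the flux ratio of peak minus minimum fluorescence over baseline F0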). As to conditions: parental HEK293 cells, FluxOR thallium flux fluorescence, at 10 µM; 0% = unstimulated blank wells. (In general: A counterscreen serves to expose hits that act by an unwanted route or on another target.)

Some of the results follow. Unmarked numbers belong to inactive results. Calls of active or inactive are those of the source.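 How the source made its calls, unless noted: active means Primary-screen hit whose thallium flux fell at least 3 control SD below untreated wells in both duplicates, with normal baseline fluorescence; inactive means the rest.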

Chain of Inward rectifier potassium channel 2 (Mus musculus) (P35561 whole entry, looked up): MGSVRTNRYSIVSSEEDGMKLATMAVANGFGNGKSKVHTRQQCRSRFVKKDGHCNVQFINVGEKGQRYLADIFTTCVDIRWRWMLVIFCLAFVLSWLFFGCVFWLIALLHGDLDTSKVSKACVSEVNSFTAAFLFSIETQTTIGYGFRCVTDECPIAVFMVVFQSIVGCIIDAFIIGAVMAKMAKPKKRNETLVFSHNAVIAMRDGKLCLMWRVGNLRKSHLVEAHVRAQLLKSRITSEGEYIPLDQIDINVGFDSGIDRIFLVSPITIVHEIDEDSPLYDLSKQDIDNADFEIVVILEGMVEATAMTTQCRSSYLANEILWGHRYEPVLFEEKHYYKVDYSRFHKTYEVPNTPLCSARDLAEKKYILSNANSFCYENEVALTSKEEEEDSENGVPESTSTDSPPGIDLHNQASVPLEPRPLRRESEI

Consider `NC(N)=Nc1nc(-c2ccccc2)c2cc(Cl)ccc2n1`, for which the compound was classed as inactive in test [1] and in test [2].
`O=C(CCl)N(Cc1cccc([N+](=O)[O-])c1)c1cccc(Cl)c1`: the call in test [1] and in test [2] was inactive.
Turning to `CC1CN(C(=O)CCC(=O)NCCCN2CCC(Cc3ccccc3)CC2)c2cc(Cl)ccc2O1` (stereo unspecified), in test [1], the Tl flux remaining, % of negative control (stronger effect = lower value) was 35.5% (active). The outcome in test [2] was inactive.
The like results for `Cc1cc(C)c(C)c(S(=O)(=O)Nc2ccc(O)cc2)c1C` were, in that order, 65.5% (active) and “inactive”.
On to `CCCCCCCCCCOC(=O)Cn1c(COc2cccc(OC)c2)[n+](C)c2ccccc21`, for which the compound was classed as inactive in test [1] and in test [2].
In the case of `c1ccc(CSc2nnc(-c3ccco3)n2Cc2ccccc2)cc1`, in test [1], the Tl flux remaining, % of negative control (stronger effect = lower value) is 54% (active). The result in test [2] was inactive.
Turning to `CCC(=O)OCc1c(C(F)(F)F)nn(C)c1Oc1cccc(C(F)(F)F)c1`, the result in test [1] and in test [2] was inactive.
Take `COc1ccc(CN2CCC(c3nc4ccc(Cl)cc4[nH]3)CC2)cc1`: in test [1], the Tl flux remaining, % of negative control (stronger effect = lower value) was 30% (active). Moreover, the outcome in test [2] was inactive.
`CCCCCCCCCCOC(=O)Cn1c(COc2ccc(C)cc2)[n+](C)c2ccccc21`: the compound was classed as inactive in test [1] and in test [2].
`COc1ccc(CCNCc2c(-c3ccccc3)n(C)c3ccccc23)cc1`: the Tl flux remaining, % of negative control (stronger effect = lower value) in test [1] is 33.5% (active). Further, the FluxOR signal as % of negative control (100 = no effect) in test [2] was 72% (active).
Consider `CN(Cc1ccccc1)CC(O)COc1ccc(CNCc2cc3ccccc3s2)cc1` (stereo unspecified), for which the Tl flux remaining, % of negative control (stronger effect = lower value) in test [1] is 33.5% (active). Also, the FluxOR signal as % of negative control (100 = no effect) in test [2] is 74.5% (active).
Consider `Clc1ccc(-c2cc(C3CCNCC3)[nH]n2)c(Cl)c1`, for which the Tl flux remaining, % of negative control (stronger effect = lower value) in test [1] was 22.5% (active). In addition, the result in test [2] was inactive.
Consider `COc1ccccc1CCNS(=O)(=O)c1cc2c3c(c1)C(C)C(=O)N3CCC2` (stereo unspecified), for which, in test [1], the Tl flux remaining, % of negative control (stronger effect = lower value) is 62% (active). Also, in test [2], the outcome was inactive.
As to `Cc1ccc(-c2nn(-c3ccccc3)cc2/C=C2\SC(=S)N(CCCCCC(=O)O)C2=O)o1`, the result in test [1] was inactive. Further, in test [2], the FluxOR signal as % of negative control (100 = no effect) is 75% (active).
Take `CCCCCCCCn1c2c(c(=N)c3c1CCC3)CCCC2`: the Tl flux remaining, % of negative control (stronger effect = lower value) in test [1] is 10% (active). In test [2], the result was inactive.
As to `COc1ccc2c(c1)C=CC1(O2)N(CCO)c2ccccc2C1(C)C` (stereo unspecified), in test [1], the compound was classed as inactive. The FluxOR signal as % of negative control (100 = no effect) in test [2] is 53.5% (active).
Take `COc1ccc(Nc2ncnc3sc(C)cc23)cc1`: the outcome in test [1] and in test [2] was inactive.
Turning to `CCN(CC)CCC(c1ccc2c(c1)OCO2)c1c(OC)cc(OC)c2c(-c3ccccc3)cc(=O)oc12` (stereo unspecified), the Tl flux remaining, % of negative control (stronger effect = lower value) in test [1] is 65.5% (active). Besides, the result in test [2] was inactive.
The like results for `COc1ccc(CCC(C)N2CCc3ccccc3C2)cc1` (stereo unspecified) were, in that order, 25.5% (active) and “inactive”.
Regarding `O=C(Nc1ccccc1Cl)/C(Cl)=C(\Cl)S(=O)c1ccccc1` (stereo unspecified), the Tl flux remaining, % of negative control (stronger effect = lower value) in test [1] is 60.5% (active). The FluxOR signal as % of negative control (100 = no effect) in test [2] was 57.5% (active).
For the compound `COc1cc(CNCc2ccc(OC)c3ccccc23)cc(OC)c1OC`, the Tl flux remaining, % of negative control (stronger effect = lower value) in test [1] was 51% (active). For the same compound, the result in test [2] was inactive.
As to `C=CCNC(=S)/N=c1/ccccn1Cc1ccccc1`, the Tl flux remaining, % of negative control (stronger effect = lower value) in test [1] was 64% (active). The result in test [2] was inactive.
The like results for `COc1cccc(CNCCc2c[nH]c3ccccc23)c1OCc1ccccc1F` were, in that order, 23.5% (active) and “inactive”.
With `C(=C\c1ccccc1)/CSc1nnc(-c2cccnc2)n1Cc1ccco1`, the Tl flux remaining, % of negative control (stronger effect = lower value) in test [1] is 37% (active). Moreover, in test [2], the outcome was inactive.
In the case of `Clc1c(OCCCn2ccnc2)ccc2ccccc12`, the compound was classed as inactive in test [1] and in test [2].
Consider `CCCOc1ccc(C(=O)C(CCC(CNCC)C(=O)c2ccc(OCCC)cc2)CNCC)cc1` (stereo unspecified), for which, in test [1], the Tl flux remaining, % of negative control (stronger effect = lower value) was 48% (active). Further, the outcome in test [2] was inactive.
As for `CCCCOC(=O)Cn1c(=O)n(CC(=O)OCCCC)c2cc(C)ccc21`, the outcome in test [1] and in test [2] was inactive.
`COc1ccccc1-c1n[nH]c2c1[C@H](C)CC[C@H]2C(C)C`: the compound was called inactive in test [1] and in test [2].
